Source: PubChem BioAssay
Several values for one entry are separate records, joined by “and”; a condition that tells them apart may be missing. Equal entries are not always repeated. For some of these results: Potency and affinity values are given separately. Activity calls are given as the source filed them.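 How the source made its calls, unless noted: active means luciferase signal above three times the same-plate solvent-only control wells; inactive means the rest.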

How the values were obtained:
[1] = biological target: 6-phosphogluconate dehydrogenase, decarboxylating (Homo sapiens) (UniProt P52209); assay: inhibition of human phosphogluconate dehydrogenase – biochemical, recombinant enzyme, NADPH absorbance, primary screen (AID 1159550;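 active means at least 20% inhibition of 6-phosphogluconate dehydrogenase activity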); details: recombinant 6PGD, NADPH absorbance 341 nm; at 10 µM; stronger effect = higher value
Chain of 6-phosphogluconate dehydrogenase, decarboxylating (Homo sapiens) (P52209 whole entry, looked up): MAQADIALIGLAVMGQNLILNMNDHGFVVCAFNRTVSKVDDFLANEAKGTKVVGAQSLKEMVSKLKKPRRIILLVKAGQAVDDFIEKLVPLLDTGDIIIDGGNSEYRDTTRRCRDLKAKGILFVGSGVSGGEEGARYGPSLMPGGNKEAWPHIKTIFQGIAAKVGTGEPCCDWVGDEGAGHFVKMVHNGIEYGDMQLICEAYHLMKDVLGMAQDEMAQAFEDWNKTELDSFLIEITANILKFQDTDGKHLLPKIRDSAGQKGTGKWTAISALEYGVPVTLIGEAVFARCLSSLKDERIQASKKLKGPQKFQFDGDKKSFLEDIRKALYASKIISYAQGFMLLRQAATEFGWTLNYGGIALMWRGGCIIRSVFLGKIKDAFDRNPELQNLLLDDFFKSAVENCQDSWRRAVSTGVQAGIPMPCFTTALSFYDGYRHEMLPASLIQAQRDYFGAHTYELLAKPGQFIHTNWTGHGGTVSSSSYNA

[2] = EMT-state selective cytotoxicity in co-culture – imaging, PC-3E GFP, TEM4-18 mCherry, primary screen (AID 1345086;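 active means compounds killing one labelled cell type while sparing the other, by normalised counts and ratio limits, not self-fluorescent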;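 on all read-outs here: cells exposed to compound for 72 h before imaging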;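 on red/green cell ratio (normalised): normalised mesenchymal count divided by normalised epithelial count so high means epithelial killing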); details: PC-3E GFP / TEM4-18 mCherry co-culture, imaging cell counts, at 1 µM; for red/green cell ratio (normalised): actives lie on both sides
[3] = test system: Aerobactin synthetase IucA (Klebsiella pneumoniae hvKP1); assay: IucA enzyme inhibition, primary screen, biochemical, Spectrum library (AID 1346200; call rule not given here;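 further: 100% = wells without compound and 0% = wells lacking enzyme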); details: malachite green pyrophosphate, A620, at 8 µM, stronger effect = lower value
[4] = biological target: Mitogen-activated protein kinase 7 (Homo sapiens) (UniProt Q13164); assay: Gal4-ERK5 driven luciferase induction – cell-based, HTS, primary screen (AID 1508626); details: HeLa Gal4-ERK5 transactivation, 18 h, at 5 µM, stronger effect = higher value;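 further: luciferase driven by Gal4-ERK5 fusion binding five Gal4 sites before minimal TATA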
Chain of Mitogen-activated protein kinase 7 (Homo sapiens) (Q13164 whole entry, looked up, the tested form may be a part): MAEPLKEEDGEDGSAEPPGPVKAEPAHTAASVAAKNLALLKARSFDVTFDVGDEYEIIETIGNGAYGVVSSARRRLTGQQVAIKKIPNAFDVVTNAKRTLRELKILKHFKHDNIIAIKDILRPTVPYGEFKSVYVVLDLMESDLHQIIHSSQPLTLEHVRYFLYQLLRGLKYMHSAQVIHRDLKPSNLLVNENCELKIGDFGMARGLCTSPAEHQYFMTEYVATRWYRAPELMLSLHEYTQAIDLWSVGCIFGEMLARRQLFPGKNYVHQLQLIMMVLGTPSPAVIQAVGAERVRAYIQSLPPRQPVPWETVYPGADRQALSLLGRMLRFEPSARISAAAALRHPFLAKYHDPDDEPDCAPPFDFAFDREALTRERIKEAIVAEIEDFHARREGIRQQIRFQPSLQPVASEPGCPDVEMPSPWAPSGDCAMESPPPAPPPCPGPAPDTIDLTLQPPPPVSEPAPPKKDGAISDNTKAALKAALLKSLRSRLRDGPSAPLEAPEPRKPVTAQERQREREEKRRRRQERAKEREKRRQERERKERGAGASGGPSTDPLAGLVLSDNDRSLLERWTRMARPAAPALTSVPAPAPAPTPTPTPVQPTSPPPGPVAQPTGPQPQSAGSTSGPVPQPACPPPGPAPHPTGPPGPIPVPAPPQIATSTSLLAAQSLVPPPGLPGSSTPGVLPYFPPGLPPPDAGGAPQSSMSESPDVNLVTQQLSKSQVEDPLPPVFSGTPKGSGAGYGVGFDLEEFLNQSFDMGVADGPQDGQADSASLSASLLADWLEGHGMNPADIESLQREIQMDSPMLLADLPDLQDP

[5] = blockers of polyQ-driven CASP3 activation – cell-based (AID 1583); details: polyglutamine-induced caspase-3 activation, cell assay; stronger effect = higher value;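 tested at 10 µM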
[6] = yeast 75Q aggregation reduction – 75Q-TubU reporter (AID 1593); details: Yeast 75Q polyglutamine aggregation reporter
[7] = restoration of touch response, mutant HTT neurons – whole organism, C. elegans mechanosensory neurons, N-terminal huntingtin (AID 1599); details: C. elegans polyQ-huntingtin mechanosensory neurons, stronger effect = higher value
[8] = blockers of cytochrome c efflux from mitochondria – biochemical, purified mitochondria (AID 1603); details: stronger effect = lower value;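 further: mouse liver mitochondria challenged with calcium chloride; signal normalized to the plate average as 100%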
[9] = polyglutamine aggregate formation blockers (AID 1604); details: polyglutamine-induced protein aggregation inhibition assay; stronger effect = higher value; tested at 2.5 µM
[10] = glutamate transport activators, MN-1 cells, MN-1 cell line (AID 1612); details: MN-1 motor neuron cells, stronger effect = higher value;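 further: tested at 1 µM final; 0% = mean of DMSO vehicle wells on each plate; positive means more glutamate uptake than control and negative means less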
[11] = 75Q-TubH aggregate inhibition, S. cerevisiae, yeast (AID 1616); details: S. cerevisiae 75Q-TubH polyglutamine aggregation suppression; stronger effect = higher value
[12] = GFP-Q80 aggregate reduction, neuronal-like cells, cell-based, NGF-treated PC12, GFPQ80 (AID 1614); details: PC12 NGF-treated GFP-polyQ80 inclusion reduction;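 further: lower means fewer inclusions and 0 means no inclusions at all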
[13] = P. berghei load reduction in hepatocytes – cell-based, HepG2, luciferase luminescence, HepG2 viability, primary screen (AID 624349; in the data active means parasite load remaining mostly below about 12%, no sharp cut-off; inactive means mostly above about 10%;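 further: 100% = mean of DMSO negative control wells on the same plate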); details: P. berghei liver stage in HepG2, luciferase luminescence, concentration not given here; parasite load remaining: stronger effect = lower value; viability: measured here: HepG2 viability without parasites
[14] = viability loss with induced miR-34 in A549 – imaging, A549 dox-inducible miR-34, nuclei and caspase counts, primary screen (AID 1347080;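 active means compounds whose cell count with miR-34 switched on is under 0.7 times the count with it off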); details: A549 miR-34 inducible, Hoechst nuclei count, 48 h
[15] = biological target: NAD(+) hydrolase SARM1 (Homo sapiens) (UniProt Q6SZW1); assay: blocking NAD cleavage by SARM1 SAM-TIR – cell lysate, NAD-Glo luminescence (AID 1508614;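 active means compound whose remaining NAD level is above about 45 nM, limit read from the data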); details: SAM-TIR HEK293T lysate NADase, at 1 µM, stronger effect = higher value
Chain of NAD(+) hydrolase SARM1 (Homo sapiens) (Q6SZW1 whole entry, looked up): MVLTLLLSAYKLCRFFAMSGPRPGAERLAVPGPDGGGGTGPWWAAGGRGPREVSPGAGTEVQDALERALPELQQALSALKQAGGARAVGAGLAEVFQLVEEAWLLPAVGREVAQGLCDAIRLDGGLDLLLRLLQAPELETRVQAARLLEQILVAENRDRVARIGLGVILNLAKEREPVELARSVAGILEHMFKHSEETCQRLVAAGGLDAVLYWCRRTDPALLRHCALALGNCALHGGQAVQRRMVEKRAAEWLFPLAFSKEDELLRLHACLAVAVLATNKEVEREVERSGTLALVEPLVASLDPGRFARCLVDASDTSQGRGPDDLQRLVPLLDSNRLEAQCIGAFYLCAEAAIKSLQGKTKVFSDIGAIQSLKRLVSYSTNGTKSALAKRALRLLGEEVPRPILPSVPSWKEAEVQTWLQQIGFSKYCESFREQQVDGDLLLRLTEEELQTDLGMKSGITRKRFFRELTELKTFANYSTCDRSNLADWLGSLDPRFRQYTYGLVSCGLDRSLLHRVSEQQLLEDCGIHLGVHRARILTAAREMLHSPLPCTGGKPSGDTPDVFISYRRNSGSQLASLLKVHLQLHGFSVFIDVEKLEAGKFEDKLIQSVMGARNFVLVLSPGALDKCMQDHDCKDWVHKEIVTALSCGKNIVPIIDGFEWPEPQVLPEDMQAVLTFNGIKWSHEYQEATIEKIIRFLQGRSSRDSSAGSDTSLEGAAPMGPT

[16] = measured here: epithelial PC-3E GFP cell survival
[17] = measured here: mesenchymal TEM4-18 mCherry cell survival
[18] = counts scaled to control wells, 1 = unselective

CC(=O)Oc1ccc(/C=C/c2cc(OC(C)=O)cc(OC(C)=O)c2)cc1
inhibition [1]: -2.26% (inactive) | red/green cell ratio (normalised) [2]: 1.01 (inactive) | normalised cell number [2, 16]: 0.98 | normalised cell number [2, 17]: 1 | activity remaining [3]: 103% (inactive) | luciferase signal [4]: 20 AU (inactive)

COc1cc2c(cc1OC)[C@@H]1C(=O)c3ccc4oc(C(C)C)cc4c3O[C@@H]1CO2
inhibition [1]: 4.17% (inactive) | red/green cell ratio (normalised) [2]: 0.79 (inactive) | normalised cell number [2, 16]: 1.25 | normalised cell number [2, 17]: 0.98 | activity remaining [3]: 104% (inactive) | luciferase signal [4]: 76 AU (inactive)

O=C1C=C2C(=CCOC2O)O1 (stereo not drawn)
inhibition [5]: 71.1% | score [6]: 1.15 | rescue above control [7]: -6.1 | cytochrome c release ratio [8]: 0.78 | inhibition of aggregation [9]: 0% | glutamate uptake change [10]: -4.18% | aggregation suppression score [11]: 0.84 | inhibition [1]: 4.22% (inactive) | red/green cell ratio (normalised) [2]: 0.44 (inactive) | normalised cell number [2, 16]: 0.14 | normalised cell number [2, 17]: 0.06 | activity remaining [3]: 124% (inactive) | luciferase signal [4]: 3170 AU (active)

C/C=C(/C)C(=O)O[C@H]1CC[C@@]2(C)[C@@H]3CC[C@H]4[C@]5(O)C[C@H](O)[C@@]6(O)[C@@H](CN7C[C@@H](C)CC[C@H]7[C@@]6(C)O)[C@]5(O)C[C@@]42O[C@]13O
inhibition [5]: -10.4% | score [6]: 1.23 | rescue above control [7]: 6.62 | cytochrome c release ratio [8]: 0.66 | inhibition of aggregation [9]: 73.8% | glutamate uptake change [10]: 7.49% | inclusion score [12]: 2 | aggregation suppression score [11]: 1.05 | inhibition [1]: -10.1% (inactive) | red/green cell ratio (normalised) [2]: 0.76 (inactive) | normalised cell number [2, 16]: 1.31 | normalised cell number [2, 17]: 1 | activity remaining [3]: 98.9% (inactive) | luciferase signal [4]: 96 AU (inactive) and 56 AU (inactive)

CC(=O)Oc1c2c(c(CC=C(C)C)c3c1C(=O)C1=C[C@@H]4CC5C(C)(C)OC(C/C=C(\C)C(=O)O)(C4=O)[C@@]15O3)OC(C)(CCC=C(C)C)C=C2 (stereo partly drawn)
inhibition [1]: 23.4% (active) | red/green cell ratio (normalised) [2, 18]: 0.83 (inactive) | normalised cell number [2, 16]: 1.18 | normalised cell number [2, 17]: 0.98 | activity remaining [3]: 120% (inactive) | luciferase signal [4]: 140 AU (inactive)

C=C(C)c1cc2cc(C(C)=O)c(O)cc2o1
inhibition [1]: 13.2% (inactive) | red/green cell ratio (normalised) [2]: 0.8 (inactive) | normalised cell number [2, 16]: 1.14 | normalised cell number [2, 17]: 0.92 | activity remaining [3]: 104% (inactive) | luciferase signal [4]: 64 AU (inactive)

C/C=C/c1ccc2c(c1)OCO2
inhibition [1]: -4.44% (inactive) | red/green cell ratio (normalised) [2]: 0.96 (inactive) | normalised cell number [2, 16]: 1.11 | normalised cell number [2, 17]: 1.06 | activity remaining [3]: 80.6% (inactive) | luciferase signal [4]: 296 AU (active)

COc1cc2ccc(=O)oc2c2ccoc12
inhibition [1]: 13.8% (inactive) | red/green cell ratio (normalised) [2]: 1.01 (inactive) | normalised cell number [2, 16]: 0.96 | normalised cell number [2, 17]: 0.97 | activity remaining [3]: 119% (inactive) | luciferase signal [4]: 64 AU (inactive)

COc1c2c(cc3c1OCO3)CC[N+](C)=C2
inhibition [1]: 8.25% (inactive) | red/green cell ratio (normalised) [2, 18]: 1.03 (inactive) | normalised cell number [2, 16]: 0.97 | normalised cell number [2, 17]: 1 | activity remaining [3]: 99.6% (inactive) | luciferase signal [4]: 20 AU (inactive)

COc1cc([C@@H]2c3cc4c(c(O)c3C[C@H]3COC(=O)[C@@H]32)OCO4)cc(OC)c1OC
inhibition [1]: -17.8% (inactive) | red/green cell ratio (normalised) [2]: 0.83 (inactive) | normalised cell number [2, 16]: 0.2 | normalised cell number [2, 17]: 0.16 | activity remaining [3]: 116% (inactive) | luciferase signal [4]: 16 AU (inactive)

COc1cc(OC)c2c(c1)O[C@H](c1ccc(OC)c(OC)c1)[C@@H](O)C2
inhibition [1]: 14.9% (inactive) | red/green cell ratio (normalised) [2]: 0.81 (inactive) | normalised cell number [2, 16]: 0.96 | normalised cell number [2, 17]: 0.78 | activity remaining [3]: 111% (inactive) | luciferase signal [4]: 32 AU (inactive)

O=C1CCO1
inhibition [5]: 12.7% | score [6]: 1.2 | rescue above control [7]: 11.7 | cytochrome c release ratio [8]: 1.11 | inhibition of aggregation [9]: 22.4% | glutamate uptake change [10]: 5.98% | inclusion score [12]: 2 | aggregation suppression score [11]: 1.23 | parasite load remaining [13]: 165% (inactive) and 39.1% (inactive) | viability [13]: 91.2% and 89.3% | inhibition [1]: -4.86% (inactive) | red/green cell ratio (normalised) [2]: 1.22 (inactive) | normalised cell number [2, 16]: 0.9 | normalised cell number [2, 17]: 1.09 | fold change ([14]; stronger effect = lower value): 0.872 (inactive) | fold change ([14]; measured here: relative caspase fold change +Dox/-Dox): 2.98 | cell count ([14]; measured here: total cells with miR-34 induction, stronger effect = lower value): 11800 | cell count ([14]; measured here: total cells without miR-34 induction): 13500 | remaining NAD [15]: 10 nM (inactive) | luciferase signal [4]: 100 AU (inactive)

CCOP(=S)(OCC)SCn1c(=O)oc2cc(Cl)ccc21
inhibition [1]: -13.8% (inactive) | activity remaining [3]: 96.1% (inactive)
